# Data: PubChem BioAssay
# Active and inactive are the calls of the source.
# Key:
# [1] = binders of probe aFSTL3 on microarray, primary screen, stem cell growth factor project, biochemical, small-molecule microarray, fluorescence 635/667 (AID 1064); settings: higher = more signal;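 note: measures binding of the biotinylated anti-FSTL3 antibody to printed compounds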
# [2] = binders from COS7 lysate, DM2A8 probe, primary screen, torsin A project, cell lysate, small-molecule microarray, fluorescence 635/667 (AID 1065); settings: higher = more signal, COS7 lysate expressing mutant human TOR1A
# [3] = binders of probe aFGF2 on microarray, primary screen, stem cell growth factor project, biochemical, small-molecule microarray, fluorescence 635/667 (AID 1067); settings: higher = more signal;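 note: measures binding of biotinylated aFGF2 protein to printed compounds on slides; z-score merges feature fluorescence and signal-to-noise across triplicate slides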
# [4] = binders of probe aFGF10 on microarray, primary screen, stem cell growth factor project, biochemical, small-molecule microarray, fluorescence 635/667 (AID 1071); settings: higher = more signal;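 note: score merges 667 nm spot intensity and signal to noise from triplicate slides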
# [5] = biological target: Neurogenic locus notch homolog protein 2 (Homo sapiens) (UniProt Q04721); experiment: Notch2 binders on small-molecule microarrays, primary screen, biochemical, small-molecule microarray, 635 nm fluorescence, stem cell growth factors (AID 1073); settings: Notch2 binding, higher = more signal
# [6] = biological target: Pro-neuregulin-1, membrane-bound isoform (Homo sapiens) (UniProt Q02297); experiment: NRG1 binders on small-molecule microarrays, primary screen, psychiatric disease protein project, biochemical, small-molecule microarray, fluorescence 635/667 (AID 1075); settings: NRG1 binding, 635 nm fluorescence, higher = more signal;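 note: score combines 667 nm spot fluorescence with signal to noise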
# Pro-neuregulin-1, membrane-bound isoform (Homo sapiens), sequence (Q02297 whole entry, looked up, the tested form may be a part, canonical isoform): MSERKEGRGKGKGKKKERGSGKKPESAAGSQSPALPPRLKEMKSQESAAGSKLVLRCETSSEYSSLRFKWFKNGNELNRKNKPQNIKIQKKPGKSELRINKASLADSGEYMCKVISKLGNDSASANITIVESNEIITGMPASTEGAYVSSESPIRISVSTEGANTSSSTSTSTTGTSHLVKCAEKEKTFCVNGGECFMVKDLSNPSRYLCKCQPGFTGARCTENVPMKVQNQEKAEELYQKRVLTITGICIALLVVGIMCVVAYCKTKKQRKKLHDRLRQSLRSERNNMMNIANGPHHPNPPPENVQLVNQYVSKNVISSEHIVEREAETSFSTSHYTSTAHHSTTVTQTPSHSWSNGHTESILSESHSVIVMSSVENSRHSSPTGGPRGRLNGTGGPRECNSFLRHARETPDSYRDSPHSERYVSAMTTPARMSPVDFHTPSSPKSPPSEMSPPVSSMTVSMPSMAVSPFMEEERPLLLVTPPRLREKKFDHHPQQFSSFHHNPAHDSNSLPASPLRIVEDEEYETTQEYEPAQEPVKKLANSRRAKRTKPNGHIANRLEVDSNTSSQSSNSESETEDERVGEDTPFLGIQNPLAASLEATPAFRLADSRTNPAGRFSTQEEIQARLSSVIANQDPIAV
# [7] = system: Neuregulin-1 EGF-like domain; experiment: binders of neuregulin-1 EGF-like domain, primary screen, biochemical, small-molecule microarray, 635 nm fluorescence (AID 1081); settings: small-molecule microarray binding, higher = more signal;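 note: binding of the protein to compounds printed on small-molecule microarray slides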
# [8] = FRG1 promoter luciferase signal modulators, primary screen, FRG1 inhibition for FSHD, cell-based, C2C12 myotubes, firefly/Renilla luciferase, luminescence (AID 1084); settings: higher = more signal, called active from +8 up or from −8 down
# [9] = binders of probe aFST on microarray, primary screen, stem cell growth factor project, biochemical, small-molecule microarray, fluorescence 635/667 (AID 1086); settings: higher = more signal;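 note: score merges 667 nm fluorescence with signal-to-noise of each printed compound spot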
# [10] = binders of probe aHhip on microarray, primary screen, stem cell growth factor project, biochemical, small-molecule microarray, fluorescence 635/667 (AID 1087); settings: higher = more signal;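 note: score merges spot fluorescence at 667nm with spot signal to noise ratio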
# [11] = system: PRMT1 (protein arginine N-methyltransferase 1); experiment: PRMT1 binders on small-molecule microarrays, primary screen, biochemical, small-molecule microarray, 635 nm fluorescence (AID 1088); settings: small-molecule microarray binding, higher = more signal;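 note: binding of Prmt1 protein to compounds spotted on small-molecule microarray slides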
# [12] = yeast growth modulation, basal conditions, primary screen, YJM789 clinical isolate, OD600, 24 h (AID 1089);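 note: growth of clinical yeast isolate S. cerevisiae YJM 789 seeded 1000 cells per well; test concentration not given here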; settings: S. cerevisiae YJM789 growth, higher = more signal, called active from +8 up or from −8 down
# [13] = fission yeast growth modulation, primary screen, strain 972, OD600, 24 h, no modulator (AID 1090);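 note: basal condition with compound alone and no growth modifier present; test concentration not given here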; settings: S. pombe 972 growth, higher = more signal, called active from +8 up or from −8 down
# [14] = S. cerevisiae growth modulation with rapamycin, primary screen, strain BY4716, OD600, 96 h (AID 1091); settings: higher = more signal, called active from +8 up or from −8 down; note: test concentration not given here
# [15] = biological target: Torsin-1A-interacting protein 2 (Homo sapiens) (UniProt Q8NFQ8); experiment: LULL1 binders on small-molecule microarray, primary screen, cell lysate, human LULL1 lysate, 635/667 nm fluorescence (AID 1092); settings: hLULL1 lysate binding, 635 nm fluorescence, higher = more signal;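 note: probe is lysate of COS7 cells overexpressing human LULL1; score merges per-feature 667 nm fluorescence with signal-to-noise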
# Torsin-1A-interacting protein 2 (Homo sapiens), sequence (Q8NFQ8 whole entry, looked up): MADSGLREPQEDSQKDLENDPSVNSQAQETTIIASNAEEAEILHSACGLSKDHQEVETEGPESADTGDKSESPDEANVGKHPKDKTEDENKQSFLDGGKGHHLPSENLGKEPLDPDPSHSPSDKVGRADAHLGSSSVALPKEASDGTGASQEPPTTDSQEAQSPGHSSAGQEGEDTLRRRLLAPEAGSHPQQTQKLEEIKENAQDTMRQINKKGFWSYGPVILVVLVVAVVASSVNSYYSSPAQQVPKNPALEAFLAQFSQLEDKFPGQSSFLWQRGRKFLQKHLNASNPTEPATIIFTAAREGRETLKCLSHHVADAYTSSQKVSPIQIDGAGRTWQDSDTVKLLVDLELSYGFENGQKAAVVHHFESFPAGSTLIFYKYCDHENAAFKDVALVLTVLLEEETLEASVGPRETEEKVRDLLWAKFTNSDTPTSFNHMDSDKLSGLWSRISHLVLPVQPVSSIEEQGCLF
# [16] = E. coli growth modulation, two-sided OD650, primary screen, E. coli filamentation project, strain DRC41, 24 h (AID 1093); settings: OD650, 24 h, higher = more signal, called active from +8 up or from −8 down;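 note: MC1000 strain lacking acrAB efflux and sulA so SOS filamentation is blocked; test concentration not given here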
# [17] = small-molecule microarray binders of probe aLefty2, primary screen, biochemical, biotinylated probe, 635/667 nm fluorescence (AID 1094); settings: higher = more signal;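 note: score merges spot fluorescence near 667 nm with spot signal-to-noise ratio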
# [18] = system: Noggin (protein binding on small-molecule microarray); experiment: Noggin binders on small-molecule microarray, primary screen, biochemical, 635/667 nm fluorescence (AID 1095); settings: 635 nm fluorescence, higher = more signal;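 note: score merges 667 nm feature fluorescence with signal to noise over triplicate slides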
# [19] = biological target: Neurogenic locus notch homolog protein 3 (Homo sapiens) (UniProt Q9UM47); experiment: NOTCH3 binders on small-molecule microarray, primary screen, biochemical, 635/667 nm fluorescence (AID 1096); settings: NOTCH3 binding, 635 nm fluorescence, higher = more signal
# Neurogenic locus notch homolog protein 3 (Homo sapiens), sequence (Q9UM47 whole entry, looked up): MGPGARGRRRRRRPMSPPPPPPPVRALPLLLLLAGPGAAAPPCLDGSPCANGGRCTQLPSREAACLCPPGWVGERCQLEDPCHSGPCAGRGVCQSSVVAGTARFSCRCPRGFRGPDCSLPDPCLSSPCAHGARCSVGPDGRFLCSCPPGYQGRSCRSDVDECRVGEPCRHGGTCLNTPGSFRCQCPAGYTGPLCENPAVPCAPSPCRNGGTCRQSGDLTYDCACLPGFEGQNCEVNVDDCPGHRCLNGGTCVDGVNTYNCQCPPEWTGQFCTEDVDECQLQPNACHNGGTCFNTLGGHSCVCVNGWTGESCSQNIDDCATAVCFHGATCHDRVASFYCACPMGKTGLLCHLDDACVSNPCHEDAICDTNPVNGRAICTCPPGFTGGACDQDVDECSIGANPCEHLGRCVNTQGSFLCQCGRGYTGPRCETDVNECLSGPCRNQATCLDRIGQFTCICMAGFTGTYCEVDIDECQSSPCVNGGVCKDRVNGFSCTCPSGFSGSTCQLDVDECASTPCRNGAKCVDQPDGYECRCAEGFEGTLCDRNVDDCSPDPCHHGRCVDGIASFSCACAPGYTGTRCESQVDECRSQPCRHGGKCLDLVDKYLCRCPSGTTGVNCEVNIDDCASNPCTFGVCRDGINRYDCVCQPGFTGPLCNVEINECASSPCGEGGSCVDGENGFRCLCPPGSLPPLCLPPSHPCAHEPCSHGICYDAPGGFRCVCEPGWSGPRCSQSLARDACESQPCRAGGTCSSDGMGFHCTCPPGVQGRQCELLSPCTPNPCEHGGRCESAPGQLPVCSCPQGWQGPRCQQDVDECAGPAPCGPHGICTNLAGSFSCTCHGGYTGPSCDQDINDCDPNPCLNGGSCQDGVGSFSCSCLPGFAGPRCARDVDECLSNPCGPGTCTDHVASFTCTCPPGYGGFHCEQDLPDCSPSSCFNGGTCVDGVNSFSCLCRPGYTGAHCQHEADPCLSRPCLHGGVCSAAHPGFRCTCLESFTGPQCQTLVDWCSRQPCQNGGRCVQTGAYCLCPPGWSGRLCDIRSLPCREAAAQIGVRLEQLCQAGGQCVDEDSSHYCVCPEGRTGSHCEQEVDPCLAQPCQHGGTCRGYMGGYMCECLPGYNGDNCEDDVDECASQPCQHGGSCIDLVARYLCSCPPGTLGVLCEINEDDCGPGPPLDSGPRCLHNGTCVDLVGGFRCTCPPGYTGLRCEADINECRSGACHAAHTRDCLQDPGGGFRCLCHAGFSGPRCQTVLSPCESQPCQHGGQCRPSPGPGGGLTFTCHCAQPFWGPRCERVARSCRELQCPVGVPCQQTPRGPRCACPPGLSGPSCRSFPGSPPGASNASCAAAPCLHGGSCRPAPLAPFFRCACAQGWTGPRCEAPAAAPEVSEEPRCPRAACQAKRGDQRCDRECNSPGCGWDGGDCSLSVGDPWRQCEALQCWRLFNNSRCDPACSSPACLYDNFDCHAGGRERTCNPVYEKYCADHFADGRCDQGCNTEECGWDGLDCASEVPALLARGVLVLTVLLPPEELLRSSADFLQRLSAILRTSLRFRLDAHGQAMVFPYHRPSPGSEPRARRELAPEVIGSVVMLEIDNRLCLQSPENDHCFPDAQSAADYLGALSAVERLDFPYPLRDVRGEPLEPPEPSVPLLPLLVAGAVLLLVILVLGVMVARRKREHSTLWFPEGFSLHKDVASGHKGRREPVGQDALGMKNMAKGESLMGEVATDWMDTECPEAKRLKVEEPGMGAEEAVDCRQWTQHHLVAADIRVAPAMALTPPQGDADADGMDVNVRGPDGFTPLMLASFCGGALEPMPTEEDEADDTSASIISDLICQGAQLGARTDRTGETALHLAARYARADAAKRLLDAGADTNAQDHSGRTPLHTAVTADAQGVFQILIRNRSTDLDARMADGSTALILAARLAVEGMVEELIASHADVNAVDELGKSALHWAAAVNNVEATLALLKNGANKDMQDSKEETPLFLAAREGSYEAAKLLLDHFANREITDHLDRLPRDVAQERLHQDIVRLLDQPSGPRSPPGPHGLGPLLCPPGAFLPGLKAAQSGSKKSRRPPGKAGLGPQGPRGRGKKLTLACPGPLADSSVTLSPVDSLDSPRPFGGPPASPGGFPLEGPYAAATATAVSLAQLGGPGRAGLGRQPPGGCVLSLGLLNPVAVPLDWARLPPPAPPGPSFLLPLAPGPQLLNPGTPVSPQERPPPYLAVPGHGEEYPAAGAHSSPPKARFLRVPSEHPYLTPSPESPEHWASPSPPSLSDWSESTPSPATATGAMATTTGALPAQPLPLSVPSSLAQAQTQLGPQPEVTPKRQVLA
# [20] = small-molecule microarray binders of probe aEGFR, primary screen, biochemical, biotinylated probe, 635/667 nm fluorescence (AID 1097); settings: higher = more signal;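 note: probe is a biotinylated anti-EGFR antibody binding compounds printed on slides; score combines fluorescence near 667 nm and signal to noise of each spot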
Compound,composite z-score [1],composite z-score [2],composite z-score [3],composite z-score [4],composite z-score [5],composite z-score [6],composite z-score [7],z-score [8],composite z-score [9],composite z-score [10],composite z-score [11],z-score [12],z-score [13],z-score [14],composite z-score [15],z-score [16],composite z-score [17],composite z-score [18],composite z-score [19],composite z-score [20]
CS(=O)(=O)CCOC(=O)C1=CC(c2ccc(CO)cc2)=CC(c2cccs2)N(Cc2cccc(OC(F)(F)F)c2)C=C1C(=O)OCCS(C)(=O)=O (stereo not given),-0.398,0.405,0.024,0.708,1,1.63,0.999,0.371 (inactive),1.14,0.0139,1.34,-0.246 (inactive),-3.38 (inactive),2.41 (inactive),3.12,-0.575 (inactive),-0.0833,0.333,0.856,-0.0688
Cc1ccc(N2C(=O)c3ccccc3[C@@H](C(=O)NC(C)C)[C@@H]2c2ccc(CO)cc2)nc1,0.675,-0.374,-0.0598,0.079,-0.333,-0.318,1.27,0.822 (inactive),-1.08,-0.0994,0.528,-1.14 (inactive),-0.958 (inactive),-1.62 (inactive),3.07,-0.113 (inactive),-0.0336,-0.0751,-0.528,-0.115
CN1C(=O)C2C=CC(C(O)C3=C[C@H]4C[C@@H](C3)C4(C)C)N(Nc3ccc([N+](=O)[O-])cc3[N+](=O)[O-])C2C1=O (stereo not given in full),0.574,0.156,0.15,0.733,1.66,1.51,1.33,0.0285 (inactive),0.642,0.0826,1.49,1.07 (inactive),0.595 (inactive),1.96 (inactive),3.28,-0.43 (inactive),0.256,0.0179,1.02,0.213
C=CC[C@]1(C(=O)O)N=C(c2ccc(OCCCO)cc2)O[C@H]1c1ccccc1CN=[N+]=[N-],0.736,-0.43,-0.144,-0.638,-0.129,0.743,0.467,2.22 (inactive),0.182,-0.275,-0.697,0.442 (inactive),0.263 (inactive),0.602 (inactive),1.55,0.143 (inactive),-0.135,-0.383,-0.522,-0.0239
COc1ccc([Si](C)(C)[C@H]2[C@H](CC(=O)N3Cc4ccccc4C[C@H]3CO)O[C@@]3(C(=O)N(Cc4cccc(I)c4)c4ccccc43)[C@@H]2C)cc1,-0.0638,2.29,-0.0158,0.142,0.379,0.438,0.853,-2.84 (inactive),-0.186,0.289,1.55,-0.413 (inactive),0.603 (inactive),2.75 (inactive),-0.48,1.2 (inactive),-0.119,2.05,0.863,-0.0758
CC(=O)N1Cc2ccccc2C[C@@]2(N=C(c3ccc(OCCCO)cc3)O[C@H]2c2ccccc2)C1=O,0.136,0.0287,0.0933,0.145,1.09,1.54,1.31,-3.53 (inactive),1.55,-0.393,1.53,-3.56 (inactive),-3.68 (inactive),17.1 (active),3.32,1.5 (inactive),0.215,1.47,1.11,0.107
O=C1O[C@@H](c2ccccc2)[C@@H](c2ccccc2)N2[C@@H](c3ccc(O)cc3)[C@]3(C(=O)Nc4ccccc43)[C@@H](C(=O)N3CCCCCCC3)[C@H]12,3.65,1.15,0.937,0.525,0.519,2.22,1.35,-4.16 (inactive),2.99,1.07,1.54,0.964 (inactive),0.295 (inactive),1.9 (inactive),4.32,0.271 (inactive),1.54,0.589,0.896,1.13
COCC1=C([C@H](O)CCc2ccccc2)[C@H](CO)[C@@H]2C(=O)N(Cc3ccccc3)C(=O)[C@@H]2C1,-0.286,-0.133,-0.101,0.085,0.258,-0.295,-0.112,-0.4 (inactive),-0.0829,-0.249,-0.197,0.226 (inactive),-0.819 (inactive),-0.177 (inactive),-0.0602,1.38 (inactive),-0.235,0.49,0.248,-0.0794
CN1C(=O)C2C=CC(C(O)c3ccc(Br)cc3)N(Nc3ccccc3)C2C1=O (stereo not given),0.607,1.46,-0.0747,-0.287,-0.468,0.648,0.728,0.665 (inactive),-0.118,-0.0346,-0.897,0.947 (inactive),-0.0449 (inactive),0.878 (inactive),1.27,-0.54 (inactive),0.296,-1.48,-1.17,-0.0594
COC(=O)[C@@]1(Cc2ccc(F)cc2)[C@H]2c3cc(C(=O)N(C)C)n(CCc4c[nH]c5ccc(OC)cc45)c3C[C@H]2CN1C(=O)c1ccccc1,1.1,1.29,0.181,0.175,1.37,0.88,1.36,1.59 (inactive),1.34,0.836,0.84,0.12 (inactive),-0.331 (inactive),0.342 (inactive),3.17,-1.47 (inactive),0.809,-0.682,0.0599,0.341
